Our source for the growth values is PubChem BioAssay (NCI).

Molecules are shown by their SMILES. This is part of a sample that, as a whole, favours compounds with a hit. Of some 83,000 tested, about 20% had one in any assay.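 For each line, cells grew in 96-well plates with the test compound present at a single concentration for 48 hours.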 Unmarked numbers belong to inactive results. Calls of active or inactive are those of the source. How the source made its calls: active means growth percent below 10; inactive means the rest.

The test system of this test is SF-539 CNS. Put plainly: NCI-60 one-dose screen, 48 h (100 = growth as untreated, 0 = no growth, -100 = all killed). The following applies: 10 µM unless noted.
For the compound `CCOC(=O)c1ccc(N(CCC(=O)O)C(C)=O)cc1`, the growth was 107%.
With `Nc1c(C(=O)Nc2cccc(Cl)c2)sc2ncc(Br)cc12` the figure was 61.5%.
With `CSC(=S)N/N=C(\C)c1ccccn1` the figure was 1.81% (active); with `CC(=O)O[C@H]1[C@H](CC#CC#CC[C@@H]2C[C@]3(C)[C@H]4CC=C5[C@H]6[C@@H](C)[C@H](C)CC[C@]6(C(=O)NCCCCCCCCN)CC[C@@]5(C)[C@]4(C)CC[C@H]3C(C)(C)[C@H]2OC(C)=O)C[C@]2(C)[C@H]3CC=C4[C@H]5[C@@H](C)[C@H](C)CC[C@]5(C(=O)NCCCCCCCCN)CC[C@@]4(C)[C@]3(C)CC[C@H]2C1(C)C`, 94.1%.
Then `CC(C)COC(=O)NC(C)(C)C`, with 101%; and `CCC(=O)NC(O)C(Cl)(Cl)C(C)Cl` (stereo not drawn), with 99.3%; and `C#CCNC(=S)N/N=C(\C)c1ccccn1`, with 1.69% (active).
As to `COc1ccc(-c2nnc(SCC(=O)Nc3ccc(C(=O)/C=C/c4ccc(Cl)cc4)cc3)n2-c2ccccc2)cc1`, the growth is 101%.
With `CC1CCN(Cc2ccc(NC(=O)c3cc4ccc5cccnc5c4[nH]3)cc2)CC1` the figure was 8.44% (active); with `CC(C)N1CCN(c2ccncc2S(=O)(=O)N2CCN(C)CC2)CC1`, 99.8%.
With `O=C(/C=C/c1ccccc1)n1c(-c2ccccc2)nc2ccccc21` the figure was 95.3%; with `COC1CC(N)C2OC(c3ccccc3)OCC2O1` (stereo not drawn), 101%; with `COc1cccc(NC(=O)[C@H](C(C)C)n2c(=O)[nH]c3ccccc3c2=O)c1`, 102%.
